# Screens (PubChem)
# In the library only some 5.4% were active in any assay of this set; here they are far more common.
# ALR H2O2 inh = inhibitors of human ALR sulfhydryl oxidase, primary screen, biochemical, H2O2 detection, HRP-luminol luminescence, single point. FAD-linked sulfhydryl oxidase ALR (Homo sapiens), P55789. purified ALR, DTT oxidation. inhibition, % (test concentration not listed). actives 3.8% (n = 290,000);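 active = mean replicate inhibition above about 79%, with every replicate also reaching it, limit read from the data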
# Calb FLC = C. albicans growth inhibition with fluconazole, primary screen, CaCi-2 strain, Alamar Blue fluorescence; C. albicans CaCi-2 (fluconazole-resistant clinical isolate) + fluconazole, 48 h; growth inhibition, % (concentration not given with the values); actives 0.57% (n = 300,000); AID 1979, 2009;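 active = growth inhibition above about 58% in most replicates, limit read from the data, passing the limit was not always enough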;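 also: all wells also contain fluconazole at 8 µg/ml as a sub-toxic cotreatment; 0% = median of DMSO wells and 100% = median of geldanamycin control wells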
# PP5 inh = PP5 phosphatase inhibitors, primary screen, biochemical, fluorescence. purified PP5c, OMFP substrate fluorescence. AID 1987, 2009. actives 0.18% (n = 320,000). Serine/threonine-protein phosphatase 5 (Homo sapiens), P53041. inhibition, % at 6.7 µM;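 active = inhibition above the campaign's mean inhibition across all tested compounds plus 3 SD, cut at about 9.5% in these data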;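 also: 0% = DMSO only and 100% = 100 µM cantharidin control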
# Target sequence (P53041 whole entry, looked up): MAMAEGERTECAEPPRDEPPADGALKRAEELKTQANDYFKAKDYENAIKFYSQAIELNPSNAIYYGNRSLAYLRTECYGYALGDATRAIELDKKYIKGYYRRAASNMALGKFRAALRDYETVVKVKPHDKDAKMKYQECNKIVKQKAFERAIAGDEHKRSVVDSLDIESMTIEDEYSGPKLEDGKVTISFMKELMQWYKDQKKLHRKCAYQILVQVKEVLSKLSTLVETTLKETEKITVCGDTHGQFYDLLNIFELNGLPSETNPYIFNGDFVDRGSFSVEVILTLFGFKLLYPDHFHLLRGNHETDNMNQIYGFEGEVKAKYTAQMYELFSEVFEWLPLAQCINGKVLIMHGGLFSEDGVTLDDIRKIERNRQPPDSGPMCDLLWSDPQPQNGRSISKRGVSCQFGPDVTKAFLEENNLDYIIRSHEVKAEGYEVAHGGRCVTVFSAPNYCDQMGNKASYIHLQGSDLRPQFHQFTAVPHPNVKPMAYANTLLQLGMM
# PP1 inh = PP1-alpha phosphatase inhibitors, primary screen, counter-screen for PP5 inhibitor project, biochemical, fluorescence, OMFP substrate, single point | Serine/threonine-protein phosphatase PP1-alpha catalytic subunit (Homo sapiens), P62136 | purified PP1alpha | inhibition, % at 6.7 µM | actives 0.9% (n = 320,000);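 active = inhibition above the mean inhibition of all tested compounds plus 3 SD, computed separately for each screening campaign, cut at about 15% in these data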
# CSC inhib = cancer stem cell viability inhibitors, primary screen, luminescence. cancer stem cell-like cells viability. inhibition, % at 7.5 µM. actives 1.1% (n = 300,000). AID 2717, 2010; in the data active = inhibition above about 75%; tested in HMLE shEcad cells
# * marks the source's active call; other numbers are inactive results; ? = inconclusive; . = no result shown; ! = repeats disagree.
SMILES,ALR H2O2 inh,Calb FLC,PP5 inh,PP1 inh,CSC inhib
Cc1ccc(C(=O)CNc2ccccc2)cc1,-6.4,-5.2,1.7,-0.4,6.8
c1cncc(-c2noc(CC3CCCCC3)n2)c1,-0.6,-2.2,4.1,-0.5,-2.9
Cc1cc(C)cc(OCC(=O)NNC(=S)NC(=O)C2CC2)c1,35.0,118.8*,1.1,-2.5,-5.4
COc1ccc(OC)c(/C=C2\S/C(=N/NC(=O)c3ccc4ccccc4c3)NC2=O)c1,-4.4,-3.9,1.8,4.5,106.2*
COC(=O)C1CCN(C(=O)CN2C(=O)NC(CCc3ccccc3)C2=O)CC1 (stereo not given),99.2*,-0.4,1.7,-2.0,-2.9
COCCN1CCC(CNCc2cn(-c3cc(C)ccc3C)nc2-c2ccccc2)C1 (stereo not given),-3.4,35.6,2.6,-0.6,.
COc1ccc(C(=O)Nc2ccccc2C(=O)Nc2ccccc2C(=O)O)cc1,97.8*,80.5*,3.6,9.6,22.1
Oc1ccccc1N=N/C(=N/Nc1ccccc1O)c1ccccc1,-2.2,-9.8,0.1,-0.5,18.1
Cc1ccc(SC[C@H](C)CN2CC[C@H](C)CCC2=O)cc1,-2.0,-23.0,3.9,-1.3,-5.0
O=C(CCC(=O)N1CCOc2ccccc21)N1CCOCC1,-9.9,-6.5,0.6,-2.0,-9.3
COc1ccc(/C=N/Nc2nc3ccccc3[nH]2)cc1OC,98.9*,4.6,2.5,6.1,4.3
CC(C)NC(=O)CC1Nc2c3ccccc3nc(=S)n2C1=O (stereo not given),88.2*,-17.5,1.6,0.6,-10.6
CC1CCN(C(=O)Cn2ncc3c([nH]c4ccccc43)c2=O)CC1,-4.2,-11.7,0.3,0.2,-1.2
Cc1oc(-c2ccc(Cl)cc2)nc1CS(=O)CC(=O)NCc1ccc2c(c1)OCO2 (stereo not given),57.9,-8.1,2.9,1.2,.
CS(=O)c1nc(-c2ccc(Br)cc2)cc(-c2ccccc2)c1C#N (stereo not given),41.8,31.8,2.6,-2.3,75.1*
O=C(O)CCS(=O)(=O)c1nc(-c2cccs2)cc(C(F)(F)F)n1,97.3*,32.0,1.7,0.2,2.8
CCn1nnc2cc(C(=O)OCC(=O)N(C)Cc3cccc(F)c3)ccc21,-2.5,.,.,.,-14.1
CCC(Oc1ccc2c(=O)c(-c3ccccc3OC)coc2c1)C(=O)OCc1ccccc1 (stereo not given),.,-0.9,0.0,17.4*,-1.1
Cc1[nH]nc(SCC(=O)NCc2ccccc2)c1[N+](=O)[O-],.,-8.3,-2.2,-0.6,-13.3
CC12CCC(c3c(CO)nn(-c4ccccc4)c31)C2(C)C (stereo not given),0.9,9.8,0.7,1.4,-8.6
CCOc1cc(CNc2ccc(N3CCOCC3)cc2)cc(Br)c1OCC,99.1*,-8.9,2.0,-0.1,.
O=C(Cn1c(C(F)(F)F)nc2ccccc21)c1ccc(Br)cc1,-3.9,4.6,2.3,3.2,-5.8
COc1ccc(-c2sc3cc(OC)c(OC)cc3c2C#CC2(O)CCCCC2)cc1,-0.1,.,1.9,-0.9,125.1*
CN1C[C@@H]2C(c3ccccc3)C3(c4ccccc4)CC2(C3)[C@H]1c1ccccc1 (stereo not given in full),-11.0,109.6*,5.5,9.2,-8.2
CCc1c(C)nc2nc(NC(C)=O)[nH]n2c1=O,2.1,-1.1,3.7,-0.4,-5.4
SMILES,ALR H2O2 inh,Calb FLC,PP5 inh,PP1 inh,CSC inhib
O=S(=O)(Nc1cccc(-c2ccc(N3CCCCCC3)nn2)c1)c1ccccc1Cl,-4.8,1.0,6.9,17.3*,66.7
Cc1ccccc1C([O-])=Nc1ccc[n+](-c2nc3ccccc3nc2NS(=O)(=O)c2ccccc2)c1,89.0*,-1.3,3.3,0.0,-14.6
Cc1cc2c(Nc3ccc(O)cc3)ncnc2s1,93.6*,-0.1,.,.,.
O=C(NCCCN1CCOCC1)c1ccc(Sc2ccc(F)cc2)c([N+](=O)[O-])c1,-5.8,0.1,-2.2,0.4,45.7
C[C@H](NC(=O)c1nc[nH]c1C(=O)N[C@@H](CCCCNC(=O)OC(C)(C)C)C(=O)OC(C)(C)C)C(=O)OCc1ccccc1,.,2.6,9.1,11.3,3.0
C=C(NC(=O)C(=C)NC(=O)c1csc(C2=NC3c4csc(n4)C4NC(=O)c5csc(n5)C([C@@](C)(O)C(C)O)NC(=O)C5CSC(=N5)/C(=C\C)NC(=O)C(C(C)O)NC(=O)c5csc(n5)[C@]3(CC2)NC(=O)C(C)NC(=O)C(=C)NC(=O)C(C)NC(=O)C(C(C)CC)NC2C=Cc3c(C(C)O)cc(nc3C2O)C(=O)OC4C)n1)C(N)=O (stereo not given in full),.,.,0.6,7.8,80.5*
CC(=O)OCCNc1cc(Sc2nc3ccccc3[nH]2)c2nonc2c1[N+](=O)[O-],95.8*,-0.3,-1.6,1.0,40.5
COc1cccc(C(=O)N2CCCC(Nc3ccc(C)c(C)c3)C2)c1 (stereo not given),98.2*,-1.8,-1.1,-1.1,-3.8
Cn1cc(C(=O)c2ccc(Cl)cc2Cl)cc1C(=O)N/N=C(\N)COc1ccc(Cl)cc1,.,?,2.7,15.8*,32.1
COc1ccc(C)cc1N(CC(=O)N1CCCC1)S(C)(=O)=O,-10.8,-1.9,0.9,-6.2,4.9
Cn1ncc(SCc2ccccc2)c(Cl)c1=O,2.6,-7.6,-0.7,-6.4,-7.3
